Structures are written as SMILES. Compounds without any hit were thinned out: in the full panel of roughly 83,000, 20% have a hit.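 Compound tested at a single concentration for 48 hours in 96-well plates; a percent growth value below 10 was scored as active.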 A number with no mark means an inactive call. Calls of active or inactive are those of the source.

The source of these data is PubChem BioAssay (NCI).

Some test systems named below: NCI-H23 lung; NCI-H226 lung; NCI-H322M lung; HOP-62 NSCLC; NCI-H460 lung; HOP-92 NSCLC; NCI-H522 lung; A549/ATCC NSCLC; 786-0 renal; COLO 205 colon; DU-145 prostate; K-562 leukemia; MALME-3M melanoma; MDA-MB-231 breast; RXF 393 renal; SF-268 CNS; SF-295 CNS; SF-539 CNS; UACC-257 melanoma; M14 melanoma.
Common to all, as to assay: NCI-60 one-dose screen, 48 h (100 = growth as untreated, 0 = no growth, -100 = all killed)
Details in all cases: 10 µM unless noted

Turning to `Cc1ccc(Cc2cnc(NC(=O)/C=C/c3ccc(C)o3)s2)cc1`, the growth was 56% in the test with NCI-H23 lung; 69.9% with NCI-H226 lung; 48.1% in the test with NCI-H322M lung; 53.6% with HOP-62 NSCLC; 12% with NCI-H460 lung; 59.5% with HOP-92 NSCLC. Also, the growth is 19.3% in the test on NCI-H522 lung; 35.7% in the test on A549/ATCC NSCLC; 42% with 786-0 renal; 23.2% in the test on COLO 205 colon; 33.9% in the test on DU-145 prostate; 18.6% in the test on K-562 leukemia. Further, the growth with MALME-3M melanoma was 35.2%; in the test on MDA-MB-231 breast, 67.9%; in the test with RXF 393 renal, 41.6%; in the test on SF-268 CNS, 52.9%; in the test on SF-295 CNS it was 23.6%; with SF-539 CNS it was 23.6%. For the same molecule, the growth in the test on UACC-257 melanoma is 62.5%; with M14 melanoma it was 12.1%.

Consider `CCOC(=O)CNC1=C(Cl)C(=O)N(Cc2ccc(Cl)cc2)C1=O`, for which the growth was 102% in the test on NCI-H23 lung; 99.7% with NCI-H226 lung; 97% in the test on NCI-H322M lung; 98% with HOP-62 NSCLC; 104% in the test on NCI-H460 lung; 93.4% in the test on HOP-92 NSCLC. Also, the growth with NCI-H522 lung was 89.1%; in the test on A549/ATCC NSCLC, 106%; in the test on 786-0 renal it was 99%; with COLO 205 colon, 118%; in the test on DU-145 prostate, 113%; in the test on K-562 leukemia, 106%. The growth with MALME-3M melanoma was 93.9%; in the test on MDA-MB-231 breast it was 104%; in the test on RXF 393 renal, 120%; with SF-268 CNS, 98.5%; in the test with SF-295 CNS, 108%; with SF-539 CNS it was 90.6%. Further, the growth in the test on UACC-257 melanoma is 106%; in the test with M14 melanoma, 105%.

Take `Cc1nc2sc(C(=O)Nc3cccc(Cl)c3C)c(N)c2cc1C(=O)/C=C/c1ccccc1`: the growth was 28.6% with NCI-H23 lung; -52.2% (active) with NCI-H226 lung; 19.1% in the test with NCI-H322M lung; -11.2% (active) in the test on HOP-62 NSCLC; -25.3% (active) in the test with NCI-H460 lung; 1.05% (active) with HOP-92 NSCLC. Further, the growth in the test on NCI-H522 lung is -49.8% (active); in the test with A549/ATCC NSCLC, 10.1%; with 786-0 renal, -51.1% (active); in the test on DU-145 prostate it was 5.7% (active); in the test with K-562 leukemia it was 10.2%; in the test on MALME-3M melanoma, 39.7%. Besides, the growth with MDA-MB-231 breast is -38.4% (active); in the test with RXF 393 renal, -82.8% (active); in the test on SF-268 CNS it was 4.07% (active); in the test with SF-295 CNS, -14.8% (active); in the test on SF-539 CNS, -25.5% (active); in the test with UACC-257 melanoma it was 64.2%. The growth with M14 melanoma is -15.9% (active).

Regarding `COc1ccc2c(c1)oc1c(C)c3c(c(C)c12)C(=O)N(CCOS(C)(=O)=O)C3=O`, the growth in the test on NCI-H23 lung was 94.2%; with NCI-H226 lung, 106%; with NCI-H322M lung it was 96.7%; in the test with HOP-62 NSCLC, 103%; with NCI-H460 lung it was 94%; with HOP-92 NSCLC it was 113%. The growth with NCI-H522 lung is 87.7%; in the test on A549/ATCC NSCLC, 109%; in the test with 786-0 renal, 95.2%; in the test with DU-145 prostate, 106%; in the test on K-562 leukemia it was 96%; with MALME-3M melanoma it was 90.1%. In addition, the growth in the test on MDA-MB-231 breast was 90.7%; in the test on RXF 393 renal, 116%; in the test with SF-268 CNS it was 92.3%; in the test on SF-295 CNS it was 103%; with SF-539 CNS it was 92.2%; with UACC-257 melanoma, 125%. In addition, in the test with M14 melanoma, the growth was 103%.

Turning to `CN(C)c1ccc(CNCCO)cc1`, the growth is 107% with NCI-H23 lung; 91.9% with NCI-H226 lung; 104% with NCI-H322M lung; 76.3% in the test on HOP-62 NSCLC; 105% with NCI-H460 lung; 75.1% in the test with HOP-92 NSCLC. The growth in the test with NCI-H522 lung was 43.5%; in the test on A549/ATCC NSCLC it was 76%; in the test with 786-0 renal it was 86.1%; in the test on DU-145 prostate it was 105%; with K-562 leukemia, 97.9%; in the test on MALME-3M melanoma, 103%. Further, the growth was 110% with MDA-MB-231 breast; 113% with RXF 393 renal; 101% in the test on SF-268 CNS; 103% in the test with SF-295 CNS; 97.5% in the test with SF-539 CNS; 85.4% in the test with UACC-257 melanoma. The growth in the test with M14 melanoma was 96.7%.

On to `CN(C)CCC(CCN(C)C)(C(=O)O)c1ccccc1`, for which the growth was 107% with NCI-H23 lung; 106% in the test on NCI-H226 lung; 103% in the test on NCI-H322M lung; 94% with HOP-62 NSCLC; 104% in the test on NCI-H460 lung; 84.9% in the test on HOP-92 NSCLC. The growth with NCI-H522 lung was 88.2%; in the test with A549/ATCC NSCLC it was 99%; in the test with 786-0 renal, 105%; in the test with DU-145 prostate it was 115%; in the test with K-562 leukemia, 98.1%; with MALME-3M melanoma it was 97.5%. For the same molecule, the growth with MDA-MB-231 breast was 97.2%; in the test with RXF 393 renal, 112%; in the test with SF-268 CNS, 107%; with SF-295 CNS it was 103%; with SF-539 CNS it was 95.3%; in the test on UACC-257 melanoma it was 99.7%. Besides, the growth in the test with M14 melanoma is 99.2%.

For `Oc1c(CN2CCC(N3CCOCC3)CC2)cc(Cc2cc(CN3CCC(N4CCOCC4)CC3)c(O)c3ncccc23)c2cccnc12`, the growth is 40.8% in the test on NCI-H23 lung; 2.53% (active) in the test with NCI-H226 lung; 37.6% in the test on NCI-H322M lung; 19.4% in the test with HOP-62 NSCLC; 10.5% in the test on NCI-H460 lung; 41.7% with HOP-92 NSCLC. The growth in the test with NCI-H522 lung was 15.4%; with A549/ATCC NSCLC, 18.5%; in the test with 786-0 renal, 25.5%; in the test with DU-145 prostate it was 34.5%; in the test on K-562 leukemia it was 11.1%; in the test on MALME-3M melanoma it was 56.1%. In addition, the growth was 8.58% (active) with MDA-MB-231 breast; 53.5% with RXF 393 renal; 25.5% with SF-268 CNS; -21.1% (active) in the test on SF-295 CNS; 6.51% (active) in the test on SF-539 CNS; 64.5% with UACC-257 melanoma. For the same molecule, in the test on M14 melanoma, the growth is 11.3%.

As to `CCN(CC)CCn1c2ccc(OC)cc2c2sc3cc(O)ccc3c(=O)c21`, the growth was 23.9% in the test on NCI-H23 lung; 112% in the test on NCI-H226 lung; 34.2% in the test on NCI-H322M lung; 34.4% in the test on HOP-62 NSCLC; 8.17% (active) in the test on NCI-H460 lung; 61.8% with HOP-92 NSCLC. Further, the growth in the test on NCI-H522 lung was 42.2%; with A549/ATCC NSCLC, 17.9%; in the test with 786-0 renal, 26.1%; in the test with DU-145 prostate, 42.7%; with K-562 leukemia, 6.38% (active); in the test with MALME-3M melanoma, 34.1%. The growth in the test on MDA-MB-231 breast is 54.1%; in the test on RXF 393 renal, 27.5%; in the test with SF-268 CNS, 38.5%; in the test on SF-295 CNS, 17.9%; with SF-539 CNS, 25.3%; with UACC-257 melanoma, 78.4%. Moreover, in the test on M14 melanoma, the growth is 31.2%.
